Structures are written as SMILES. The panel holds about 83,000 compounds, 20% with a hit somewhere; the sample as a whole holds those more often.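 Interpretation: 100, growth as untreated; towards 0, rising growth inhibition; 0, no net growth; 0 to -100, cell death. Compounds scoring below 10 were considered active.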 A number with no mark means an inactive call. Activity calls are given as the source filed them.

Some test systems named below: HCT-15 colon; HT29 colon; SNB-75 CNS; SNB-19 CNS; U251 CNS; PC-3 prostate; SK-MEL-5 melanoma; UACC-62 melanoma; LOX IMVI melanoma; SK-MEL-28 melanoma; SK-MEL-2 melanoma; EKVX NSCLC; UO-31 renal; TK-10 renal; ACHN renal; CAKI-1 renal; A498 renal; CCRF-CEM leukemia; MOLT-4 leukemia; SN12C renal.
Assay in all cases: NCI-60 one-dose screen, 48 h (100 = growth as untreated, 0 = no growth, -100 = all killed)
Common to all, as to conditions: 10 µM unless noted

For the compound `CCCCCCCC/C=C\CCCCCCCCOc1ccccc1CC(=O)NCC[N+]1(C)CCCCC1`, the growth in the test with HCT-15 colon is 102%; in the test with HT29 colon it was 9.78% (active); in the test on SNB-75 CNS it was 49.3%; in the test with SNB-19 CNS, 52.6%; in the test on U251 CNS it was 39%; in the test with PC-3 prostate, 3.49% (active). In addition, the growth in the test on SK-MEL-5 melanoma is 86.5%; in the test with UACC-62 melanoma, 53.8%; with LOX IMVI melanoma it was 75.7%; in the test with SK-MEL-28 melanoma, 84.2%; with SK-MEL-2 melanoma, 88.2%; in the test with EKVX NSCLC, 93.4%. Besides, the growth in the test on UO-31 renal was 94.8%; with TK-10 renal it was 75.8%; with ACHN renal it was 110%; with CAKI-1 renal it was 81.9%; in the test on A498 renal, 94.6%; in the test with CCRF-CEM leukemia, 23.1%. Further, the growth in the test on MOLT-4 leukemia is 20.5%.
On to `CC1(C)C2CC=C(/C=N/NC(=O)C3CCC(=O)N3)C1C2` (stereo not drawn), for which the growth in the test with HCT-15 colon was 104%; in the test with HT29 colon, 106%; in the test on SNB-75 CNS, 91.6%; with SNB-19 CNS, 106%; with U251 CNS, 101%; with PC-3 prostate, 102%. Moreover, the growth is 101% with SK-MEL-5 melanoma; 99.2% in the test with UACC-62 melanoma; 96.9% in the test on LOX IMVI melanoma; 108% in the test with SK-MEL-28 melanoma; 102% with SK-MEL-2 melanoma; 105% in the test with EKVX NSCLC. In addition, the growth was 104% in the test on SN12C renal; 94.6% with UO-31 renal; 97.2% with TK-10 renal; 102% with ACHN renal; 97.4% in the test on CAKI-1 renal; 104% in the test on CCRF-CEM leukemia. Moreover, in the test with MOLT-4 leukemia, the growth is 103%.
Regarding `O=C1Nc2ccccc2/C1=C/c1cn(C[C@@H](O)Cn2c3ccccc3c(=O)c3ccccc32)c2ccccc12`, the growth with HCT-15 colon was 73.9%; with HT29 colon, 77.8%; in the test on SNB-75 CNS it was 63.6%; in the test on SNB-19 CNS, 73.1%; in the test on U251 CNS, 75.2%; with PC-3 prostate, 51.1%. The growth is 67.1% with SK-MEL-5 melanoma; 69.2% with UACC-62 melanoma; 69.1% in the test with LOX IMVI melanoma; 95.4% in the test with SK-MEL-28 melanoma; 79.9% in the test with SK-MEL-2 melanoma; 73.1% with EKVX NSCLC. Also, the growth in the test with SN12C renal is 73.7%; in the test with UO-31 renal, 30.4%; with TK-10 renal, 90.6%; in the test with ACHN renal it was 65.5%; in the test on CAKI-1 renal, 74.2%; in the test on CCRF-CEM leukemia it was 70.5%. The growth in the test on MOLT-4 leukemia is 62.6%.
Regarding `Cn1c(=O)c2c(c3ccccc31)OC(N)=C(C#N)C21C(=O)c2ccccc2C1=O`, the growth in the test on HCT-15 colon was 96.1%; in the test on HT29 colon, 102%; with SNB-75 CNS, 76.8%; with SNB-19 CNS it was 88.2%; with U251 CNS it was 101%; in the test with PC-3 prostate, 80.8%. Besides, the growth was 94.9% in the test with SK-MEL-5 melanoma; 89.8% in the test on UACC-62 melanoma; 97.5% in the test with LOX IMVI melanoma; 104% with SK-MEL-28 melanoma; 107% with SK-MEL-2 melanoma; 86% in the test on EKVX NSCLC. The growth in the test with SN12C renal was 90.1%; with UO-31 renal, 61.4%; with TK-10 renal it was 127%; with ACHN renal, 97%; in the test with CAKI-1 renal it was 84.2%; in the test on CCRF-CEM leukemia, 103%. Further, the growth in the test on MOLT-4 leukemia is 112%.
For `COc1ncc2cc1NS(=O)(=O)c1cccc(c1)C(=O)NCC1=CC=C(S1)c1ncnc3c1SC2=C3C`, the growth with HCT-15 colon is -18.2% (active); with HT29 colon it was 4.55% (active); in the test with SNB-75 CNS, -12.9% (active); in the test on SNB-19 CNS, 11.5%; with U251 CNS it was -10.2% (active); with PC-3 prostate, -24.8% (active). Also, the growth is -38.2% (active) with SK-MEL-5 melanoma; -46.7% (active) with UACC-62 melanoma; -32.1% (active) with LOX IMVI melanoma; -62.2% (active) in the test on SK-MEL-28 melanoma; -33.2% (active) in the test on SK-MEL-2 melanoma; -15.6% (active) in the test on EKVX NSCLC. Also, the growth with UO-31 renal was -12.9% (active); in the test on TK-10 renal it was -6.51% (active); with ACHN renal, -13.7% (active); with CAKI-1 renal, -26.1% (active); in the test with A498 renal, -67.2% (active); in the test with CCRF-CEM leukemia, -0.78% (active). Besides, in the test on MOLT-4 leukemia, the growth is -20.2% (active).
For the compound `N=C(N)c1ccc(-c2ccc(-c3ccc(Cl)cc3Cl)s2)cc1F`, the growth in the test with HCT-15 colon was -75.7% (active); in the test on HT29 colon it was -29.4% (active); with SNB-75 CNS it was 20.7%; with SNB-19 CNS, -34.3% (active); in the test with U251 CNS, -52.1% (active); in the test with PC-3 prostate, -14.1% (active). For the same compound, the growth was 50.8% in the test on SK-MEL-5 melanoma; -54% (active) in the test with UACC-62 melanoma; -89.9% (active) in the test with LOX IMVI melanoma; 83.7% in the test with SK-MEL-28 melanoma; 55.8% with SK-MEL-2 melanoma; 32.4% with EKVX NSCLC. The growth was -90.5% (active) in the test on UO-31 renal; 91.5% with TK-10 renal; -100% (active) in the test on ACHN renal; -82.8% (active) with CAKI-1 renal; 83.7% with A498 renal; -26.1% (active) in the test on CCRF-CEM leukemia. Further, in the test with MOLT-4 leukemia, the growth was -47.2% (active).
Consider `COc1cc2nc(Nc3cccc(F)c3)nc(Nc3cc(C)[nH]n3)c2cc1OC`, for which the growth in the test on HCT-15 colon was -78.6% [20 µM] (active); with HT29 colon, -54.9% [20 µM] (active); with SNB-75 CNS it was -97.5% [20 µM] (active); in the test with SNB-19 CNS it was -89.2% [20 µM] (active); in the test with U251 CNS, -55.5% [20 µM] (active); in the test on PC-3 prostate, -81% [20 µM] (active). Besides, the growth was -90.1% [20 µM] (active) in the test with SK-MEL-5 melanoma; -95.7% [20 µM] (active) in the test with UACC-62 melanoma; -82.3% [20 µM] (active) in the test with LOX IMVI melanoma; -99.3% [20 µM] (active) in the test on SK-MEL-28 melanoma; -68.2% [20 µM] (active) with SK-MEL-2 melanoma; -67.4% [20 µM] (active) with EKVX NSCLC. For the same compound, the growth with UO-31 renal is -98.7% [20 µM] (active); with TK-10 renal, -71% [20 µM] (active); in the test with ACHN renal, -97.1% [20 µM] (active); in the test on CAKI-1 renal, -97.7% [20 µM] (active); in the test on A498 renal it was -83% [20 µM] (active); in the test with CCRF-CEM leukemia, -19.7% [20 µM] (active). Further, the growth in the test on MOLT-4 leukemia is -40.8% [20 µM] (active).

Source of the values: PubChem BioAssay (NCI).
